Laboratory results taken from PMC4336329 (PLoS ONE, 2015).
In all, about 310,000 compounds went through this assay and about 14,000 (4.5%) showed an effect of 50% or more. The effect is printed as a negative number. The entries come from a sample that favours strong results as a whole.

target: human ether-à-go-go-related gene (hERG) potassium channel (human, UniProt Q12809); assay: primary screen, population patch clamp on CHO cells stably expressing hERG; higher = less effect of the substance
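Also: peak tail current of the secondary pulse compared with the same well before compound.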

Sequence of human ether-à-go-go-related gene (hERG) potassium channel (Q12809 whole entry, looked up): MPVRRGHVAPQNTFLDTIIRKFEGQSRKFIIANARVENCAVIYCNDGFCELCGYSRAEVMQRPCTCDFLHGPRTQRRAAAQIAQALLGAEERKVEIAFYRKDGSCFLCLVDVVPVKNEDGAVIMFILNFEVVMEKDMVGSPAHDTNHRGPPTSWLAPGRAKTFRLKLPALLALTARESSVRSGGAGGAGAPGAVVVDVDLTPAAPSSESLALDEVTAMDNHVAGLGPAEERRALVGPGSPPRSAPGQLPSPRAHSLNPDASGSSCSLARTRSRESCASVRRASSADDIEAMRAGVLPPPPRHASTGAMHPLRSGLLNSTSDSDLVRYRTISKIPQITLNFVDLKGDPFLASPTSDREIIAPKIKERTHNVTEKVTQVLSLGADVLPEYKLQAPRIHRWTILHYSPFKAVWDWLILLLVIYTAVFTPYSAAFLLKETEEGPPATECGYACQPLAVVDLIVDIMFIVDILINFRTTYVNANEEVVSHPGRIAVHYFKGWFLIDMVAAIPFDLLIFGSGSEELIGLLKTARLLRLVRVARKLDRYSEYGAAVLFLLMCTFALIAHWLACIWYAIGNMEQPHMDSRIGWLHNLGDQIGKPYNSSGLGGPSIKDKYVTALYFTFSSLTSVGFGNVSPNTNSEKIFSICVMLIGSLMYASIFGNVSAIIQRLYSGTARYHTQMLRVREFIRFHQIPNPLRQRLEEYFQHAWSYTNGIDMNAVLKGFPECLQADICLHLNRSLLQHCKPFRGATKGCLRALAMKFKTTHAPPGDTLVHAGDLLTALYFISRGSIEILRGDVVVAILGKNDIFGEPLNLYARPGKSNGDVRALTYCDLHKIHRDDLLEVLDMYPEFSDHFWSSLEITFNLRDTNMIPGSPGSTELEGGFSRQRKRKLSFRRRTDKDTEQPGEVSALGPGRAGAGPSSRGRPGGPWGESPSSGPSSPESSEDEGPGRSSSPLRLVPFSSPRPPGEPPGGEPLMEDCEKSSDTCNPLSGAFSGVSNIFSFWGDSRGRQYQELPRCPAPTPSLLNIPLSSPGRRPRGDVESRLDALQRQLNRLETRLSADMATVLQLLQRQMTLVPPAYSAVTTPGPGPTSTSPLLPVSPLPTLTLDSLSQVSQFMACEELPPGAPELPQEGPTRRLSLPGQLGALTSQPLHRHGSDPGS

| SMILES | hERG current change (%, negative = inhibition) at 10uM [%] |
| --- | --- |
| O=C(NCCCN1CCN(c2ccc(F)cc2)CC1)C1CCCN(c2ncnc3c2nc2n3CCCCC2)C1 (stereo not drawn) | -66.3 |
| Cc1cccc(-c2cc(C(=O)NCc3ccccn3)c3ccccc3n2)c1 | -18 |
| Cc1ccc(CNC(=O)C2CCN(S(=O)(=O)N3CCCC3)CC2)cc1 | 0.472 |
| CCCn1c(=N)c(S(=O)(=O)c2ccccc2)cc2c(=O)n3ccccc3nc21 | -15.6 |
| COc1ccc(-c2nnc(SCc3nnc(-c4cccs4)o3)n2CC2CCCO2)cc1 (stereo not drawn) | -32 |
| O=C(NCCCc1ccccc1)c1cc(COc2c(F)cccc2F)on1 | -6.23 |
| COc1ccc(OC)c(-n2c(CN3CCC(C(N)=O)CC3)nc3ccccc3c2=O)c1 | -0.126 |
| CCOc1ccc(C(=O)Nc2ccc3nc(N4CCN(CC)CC4)cc(C)c3c2)cc1 | -23 |
| O=C1N=C(N2CCN(Cc3ccccc3)CC2)S/C1=C/c1cccs1 | -41.1 |
| CC(=O)Nc1c(-c2ccccc2)nc2ccc(Cl)cn12 | 5.29 |
| COc1cc(/C=N/n2cnnc2)ccc1OC(=O)c1ccncc1 | 8 |
| O=C(CN1C(=O)c2ccccc2C1=O)NCC(=O)OCC(=O)c1ccc(Cl)cc1 | 16.2 |
| Cl.OCCNc1nc(Nc2ccc(Cl)c(Cl)c2)nc2ccccc12 | 14.5 |
| CC(=O)N1CN(C2CC(C)(C)NC(C)(C)C2)Cc2c1sc1c2CCCC1 | 6.77 |
| Cc1nc(NCc2ccccc2)c2cc[nH]c2n1 | 21 |
| NC(=O)C1CCN(CC(=O)Nc2ccccc2Sc2ccccc2)CC1 | -35.3 |
| COc1ccc2c(C)cc(N3CCOCC3)nc2c1 | -7.7 |
| Cc1ccc(C2=NN(C(=O)CSc3nnnn3C)C(c3ccco3)C2)cc1 (stereo not drawn) | 17.1 |
| CSc1ccccc1C(=O)NCC1CCCO1 (stereo not drawn) | -11.8 |
| COc1cccc(CN2CCN(Cc3ccc(OC)c(OC)c3)CC2CCO)c1 (stereo not drawn) | -27.2 |
| N#Cc1ccc(OCc2cccc(S(=O)(=O)N3CCOCC3)c2)cc1 | -82.1 |
| Nc1cc(-c2ccc(Cl)cc2)nn1S(=O)(=O)c1ccc(Cl)cc1 | 19.1 |
| CCOC(=O)c1c(NC(=O)COC(=O)Cn2cnc3ccccc32)sc2c1CCC(C)C2 (stereo not drawn) | -3.78 |
| Cc1cc(OCc2cc(C(=O)N(C)Cc3nonc3C)no2)cc(C)c1Cl | 11.8 |

| SMILES | hERG current change (%, negative = inhibition) at 10uM [%] |
| --- | --- |
| Cc1csc(NC(=O)c2ccc(Cl)cc2[N+](=O)[O-])n1 | -64.8 |
| Cc1ccc[n+](CC(=O)c2ccccc2)c1.[Br-] | 13.7 |
| COc1ccc(C(NC(N)=O)c2ccccc2)cc1 (stereo not drawn) | 10.3 |
| COc1ccc(-c2cc(C(=O)N3CCCCCC3)no2)cc1OC | 7.06 |
| Brc1ccc([C@H]2CN3CCSC3=N2)cc1.O=C(O)C(=O)O | -35.7 |
| COc1ccc(CNC(=O)CCCn2nc(C)n3c(cc4sccc43)c2=O)cc1 | -1.61 |
| CC(C)CC(=O)Nc1cccc(-c2nc3ccccc3[nH]2)c1 | -16.5 |
| C/C(=N\NC(=O)CSc1nc2ccccc2s1)c1ccco1 | 0.0885 |
| O=C(COc1ccc(S(=O)(=O)N2CCCCC2)cc1)N1CCN(Cc2ccccc2)CC1 | -32.5 |
| Nc1cc(Nc2ccccc2)c2nonc2c1[N+](=O)[O-] | 16.3 |
| O=C(Nc1ccc(F)c(Cl)c1)NC1CC1 | 13.7 |
| O=C(NC(=S)NCc1ccc(-c2nc3ccccc3s2)cc1)c1ccco1 | 34 |
| COc1ccc(N=C2C(=O)N3c4c(cccc42)C(C)=CC3(C)C)cc1 | 9 |
| CCOc1ccc(CCNC(=O)CCC(=O)N2CCSc3ccccc32)cc1OCC | -2.52 |
| Cl.O=C1CSC(c2cccc([N+](=O)[O-])c2)N1CCN1CCCCC1 (stereo not drawn) | -21.4 |
| COc1ccc(OCC(=O)N2CCCC(N3CCN(c4ccccc4C)CC3)C2)cc1 (stereo not drawn) | -85.9 |
| O=C(NCc1cccnc1)c1cccc(-c2cc3ccccc3oc2=O)c1 | -63.9 |
| Cc1onc(-c2c(Cl)cccc2Cl)c1C(=O)n1nnc2ccccc21 | -3.48 |
| COc1ccc(-c2nnc3sc(C4CCCCC4)nn23)cc1OC | -51.1 |
| O=[N+]([O-])c1ccc(-c2nn(-c3ccccc3)cc2/C=N/n2c(-c3ccncc3)n[nH]c2=S)cc1 | 19.4 |
| CC(C)(C)OC(=O)N1CCC[C@H]1c1nnc(SCc2c(Cl)cccc2Cl)o1 | -57.5 |
| Cc1cc(Cl)ccc1OCCCC(=O)NN | 13.8 |
| N#CC(CCN1CCOCC1)(c1ccccc1)c1ccccc1 | -20.8 |
| O=C1CCCCCN1Sc1ccccc1 | 12 |

| SMILES | hERG current change (%, negative = inhibition) at 10uM [%] |
| --- | --- |
| CC12CCC(=O)N1C(C(=O)Nc1ccc(F)cc1)CS2 (stereo not drawn) | 12.4 |
| Cc1ccc(NC(=O)N2CCCCC2)cc1NC(=O)N1CCCCC1 | 16.5 |
| COc1cc(OC)cc(-c2cc3nc(C)c(CCC(=O)NC(C)CCc4ccco4)c(C)n3n2)c1 (stereo not drawn) | -58.4 |
| Cc1cccc([C@@H]2C[C@H]3CN(Cc4cccc(Cl)c4)C(=O)[C@]34CCCN24)n1 | -55 |
| CCN1CCN(c2ccc(S(=O)(=O)N3CCOCC3)cc2NC(=O)/C=C/c2ccc([N+](=O)[O-])cc2)CC1 | -71.8 |
| COc1cc2c(cc1OC)CN(c1nc(CN3CCOCC3)nc3sc4c(c13)CCC(C)C4)CC2 (stereo not drawn) | -67.5 |
| CC(NC(=O)c1cc2c(=O)n3ccccc3nc2n(CC2CCCO2)c1=N)c1ccccc1 (stereo not drawn) | -75.2 |
| Cc1ccc(S(=O)(=O)N2CCN(C(=O)c3cc(S(=O)(=O)N(C)C)ccc3N3CCCC3)CC2)cc1 | -11.1 |
| Cc1c(C(c2cccc([N+](=O)[O-])c2O)c2c(C)n(C)n(-c3ccccc3)c2=O)c(=O)n(-c2ccccc2)n1C | -2.28 |
| CN1CCN(C(=O)C2=C[C@H](C3CCCCC3)C[C@H](OCc3ccc(CO)cc3)O2)CC1 | -61.7 |
| COCCn1c(SCC(=O)Nc2nnc(C)s2)nnc1-c1ccncc1 | -0.996 |
| Cc1cc(OCc2cc(C(=O)N(C)C3CCOCC3)no2)cc(C)c1Cl | -13.5 |
| CN(C)C=O.CN(C)c1ccc(/C=C/c2nc3ccccc3c(=O)n2-c2ccc(C(=O)O)cc2)cc1 | 19.8 |
| CCC1CCCCN1Cc1ccc(CNS(=O)(=O)c2ccc3c(c2)oc(=O)n3C)o1 (stereo not drawn) | -19.3 |
| COC(=O)c1ccc(CSc2ccc3nnc(-c4ccccn4)n3n2)o1 | -62.8 |
| O=C(COc1ccccc1F)NNC(=O)c1ccc(N2CCCCC2)c([N+](=O)[O-])c1 | -36 |
| COc1ccc(-c2nn(CCC#N)cc2C(=O)Nc2cccc([N+](=O)[O-])c2)cc1OC | -57.9 |
| COCc1cc(Sc2cccc(Cl)c2Cl)nc(-c2ccccc2)n1 | 9.15 |
| O=C1CN(C(=O)c2ccc(Cl)c(S(=O)(=O)N3CCc4ccccc43)c2)c2ccccc2N1 | -21 |
| CCc1ccc2[nH]c(=O)c(CN(CCN(C)C)C(=O)Nc3ccccc3OC)cc2c1 | -64.7 |
| COc1ccc(C(=O)N/C(=C/c2ccc(Cl)cc2)C(=O)Nc2ccc(C(=O)O)cc2)cc1 | 11.4 |
| N#Cc1ccc(NCC(=O)N2CCN(S(=O)(=O)c3ccccc3)CC2)cc1 | -70.2 |
| COc1ccc(CCNC(=O)C2CCN(Cc3nc(-c4ccccc4F)oc3C)CC2)cc1OC | -45.4 |
| O=C(OCc1cc(=O)n2cc(Br)ccc2n1)C1COc2ccccc2O1 (stereo not drawn) | -15.5 |

| SMILES | hERG current change (%, negative = inhibition) at 10uM [%] |
| --- | --- |
| COc1ccc(S(=O)(=O)Cc2ccc(C(=O)NCc3ccccc3)o2)cc1 | -14.3 |
| CC1(C)NC(=O)N(CC(=O)N2CCN(c3cccc(C(F)(F)F)c3)CC2)C1=O | 6.26 |
| Cl.Clc1ccc(CSC2=NCCCN2)cc1Cl | -18.2 |
| COC(=O)CCC(=O)NC1CC(C)(C)Cc2c1cnn2-c1ccc(F)cc1 (stereo not drawn) | 4.42 |
| N#Cc1ccccc1OCC(=O)OCCCOC(=O)COc1ccccc1C#N | 10.1 |
| O=C(N/C(=C\c1ccc(Cl)cc1)C(=O)N1CCOCC1)c1ccc([N+](=O)[O-])cc1 | -83 |
| C/C(=N\NC(=O)CN(c1ccc(C)cc1)S(C)(=O)=O)c1cccs1 | -8.31 |
| C=C1c2cc(CC)ccc2NC(=O)N1c1ccc(C)cc1 | 8.71 |
| CC(=O)c1ccc(NC(=O)/C(=C\c2ccco2)NC(=O)c2ccco2)cc1 | -15.9 |
| CCn1c(=NC(=O)CS(=O)(=O)c2ccc(C)cc2)sc2cccc(OC)c21 | -0.869 |
| COc1ccccc1-n1cnc2cc(C(=O)NCC3CCCO3)ccc21 (stereo not drawn) | -13.7 |
| Fc1ccc(N2CCN(Cc3c[nH]c4ccccc34)CC2)cc1 | -68.3 |
| c1ccc(Nc2ncnc3sc4c(c23)CCC4)cc1 | 0.132 |
| Oc1cccc(CCC2CCCCN2Cc2cn[nH]c2-c2ccc3c(c2)OCO3)c1 (stereo not drawn) | -66.2 |
| O=S(=O)(O)c1nc2ccccc2n1Cc1ccccc1 | -10.5 |
| COC(=O)Cn1cnc2scc(-c3ccc(C)cc3)c2c1=O | 7.31 |
| Cc1ccc(-c2noc(C3CCCCC3)n2)cc1 | 16.1 |
| c1ccc(-n2cnc3cc(NCc4ccco4)ccc32)cc1 | -49.8 |
| N#CCCN(Cc1cccnc1)C(=O)Nc1cccc(Cl)c1 | -10.9 |
| CN(CCOc1ccc(Cl)cc1)CC(=O)Nc1ccc(OC(F)F)cc1 | -71.4 |
| CCN1CCN(Cc2ccc(OC)c(OCc3ccccc3)c2)CC1 | -41.9 |
| Cc1ccc(N2C(=O)C(NC(=O)c3ccccc3)(C(F)(F)F)C3=C2CC(C)(C)CC3=O)cc1 (stereo not drawn) | 7.2 |
| COc1ccccc1C(=O)Nc1cc(Cl)ccc1-n1cncn1 | 0.114 |
| CC(=O)N/C(=C\c1ccccc1)C(=O)OCC(=O)c1ccccc1 | 9.41 |
